From ChEMBL document CHEMBL5058541

Columns and labels:
[1] = molecular target: Bromodomain-containing protein 4 (Homo sapiens) (UniProt O60885); conditions: Compound concentration 20.0 uM, Protein concentration 2.0 uM, Result type QC Liability
[2] = molecular target: T1, Transcription intermediary factor 1-alpha (Homo sapiens) (UniProt O15164); conditions: Compound concentration 20.0 uM, Protein concentration 2.0 uM, Result type QC Liability
T1 sequence (whole entry): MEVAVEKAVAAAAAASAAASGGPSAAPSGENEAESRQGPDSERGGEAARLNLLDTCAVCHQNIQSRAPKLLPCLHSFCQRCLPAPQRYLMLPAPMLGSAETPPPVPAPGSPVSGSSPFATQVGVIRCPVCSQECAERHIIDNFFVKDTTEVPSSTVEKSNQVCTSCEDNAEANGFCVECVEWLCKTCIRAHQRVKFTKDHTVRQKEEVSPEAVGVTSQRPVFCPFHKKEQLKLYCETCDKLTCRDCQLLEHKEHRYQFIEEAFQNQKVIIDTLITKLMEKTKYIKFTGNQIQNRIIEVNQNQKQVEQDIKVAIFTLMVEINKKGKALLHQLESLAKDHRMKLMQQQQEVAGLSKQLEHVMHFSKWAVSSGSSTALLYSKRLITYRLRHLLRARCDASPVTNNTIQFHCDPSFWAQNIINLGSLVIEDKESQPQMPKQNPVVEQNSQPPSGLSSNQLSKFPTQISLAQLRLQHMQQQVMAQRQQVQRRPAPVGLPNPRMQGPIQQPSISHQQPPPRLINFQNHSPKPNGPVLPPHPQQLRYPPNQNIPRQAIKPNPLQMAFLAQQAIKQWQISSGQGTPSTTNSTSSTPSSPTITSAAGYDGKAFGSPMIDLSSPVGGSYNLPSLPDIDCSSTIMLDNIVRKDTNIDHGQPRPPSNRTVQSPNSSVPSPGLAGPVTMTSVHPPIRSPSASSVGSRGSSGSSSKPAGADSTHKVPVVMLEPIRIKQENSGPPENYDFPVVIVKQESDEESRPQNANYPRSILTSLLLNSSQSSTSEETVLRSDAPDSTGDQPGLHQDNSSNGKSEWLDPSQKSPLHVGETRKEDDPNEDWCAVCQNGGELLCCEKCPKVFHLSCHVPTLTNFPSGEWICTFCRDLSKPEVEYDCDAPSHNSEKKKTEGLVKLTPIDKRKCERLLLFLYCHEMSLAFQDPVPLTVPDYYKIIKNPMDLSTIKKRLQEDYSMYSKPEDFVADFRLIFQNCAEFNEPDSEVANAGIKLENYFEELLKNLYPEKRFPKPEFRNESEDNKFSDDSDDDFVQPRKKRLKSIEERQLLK

In the case of CN(C)C(=O)c1ccc(-c2cc(C(=O)N[C@@H]3CCc4ccccc43)no2)cc1O, the ΔTm [1] is reported as -0.51 c and the ΔTm [2] is reported as -0.594 c.

CN(c1ncccc1CNc1ccnc(-c2nc3c(F)c(Cl)ccc3[nH]2)n1)S(C)(=O)=O gave a ΔTm [1] of -0.76 c and a ΔTm [2] of -0.07 c.

Work on O=C(NCCCN1CCOC1=O)c1cnc(NCc2cc(Br)ccc2Br)nc1NC1CCCC1 yielded a ΔTm [1] of 0 c and a ΔTm [2] of 0 c.

Compound CS(=O)(=O)N1CCCC(NC(=O)[C@H](CCC2CCCCC2)NC(=O)c2ccc(CNC(=O)c3cnc4ccccn34)cc2)C1 (stereo partly drawn) has a ΔTm [1] of 0.345 c and a ΔTm [2] of 0.0818 c.
